Rows were chosen to be rich in hits. Some 0.87% of all compounds tested hit in one or more screens of this group.
NOD2 RIPK2 PPI = inhibitors of human NOD2-RIPK2 interaction; CHO BLA complementation NOD2-RIPK2, CCF4 ratio; O43353; inhibition, % at 4.98 µM; actives 0.38% (n = 360,000); AID 624267; in the data active means inhibition above about 21%
IDE inh = cellular human IDE inhibition; actives 0.41% (n = 320,000); P14735; AID 434962; inhibition, % at 5.59 µM; HEK cells, FAbetaB cleavage, fluorescence polarization;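 active means percent inhibition above the average of all tested compounds plus 3 SD, set per screening campaign, cut at about 16% in these data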;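 further: IDE supplied by intact live HEK cells; FP after avidin binding of uncleaved biotin substrate so inhibition keeps polarization high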
IDE act = boosts human insulin-degrading enzyme activity in HEK cells; P14735; FAbeta-B cleavage, fluorescence polarization; 0% vehicle, 100% cell-free pure enzyme wells; activation, % at 5.96 µM; actives 0.073% (n = 340,000);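 active means activation above the mean of all tested compounds plus 3 SD, set per screening campaign, cut at about 17% in these data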
TLR4 MyD88 comp = blocks binding of human TLR4 to MyD88; O00206+Q99836; HeLa CL3-4 TLR4/MyD88 BLA complementation, FRET ratio; inhibition, % at 8.4 µM; actives 0.18% (n = 200,000); AID 861; in the data active means inhibition above about 25%
TLR9-MyD88 inh = blocks human TLR9 binding to MyD88 | CHO BLA complementation TLR9-MyD88, CCF4 FRET ratio | inhibition, % at 4.98 µM | actives 0.21% (n = 340,000) | AID 504734;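 active means inhibition above the mean over all tested compounds plus 3 SD, cut at about 21% in these data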
A number is an active result; - = inactive; . = not tested or not shown.

SMILES | NOD2 RIPK2 PPI | IDE inh | IDE act | TLR4 MyD88 comp | TLR9-MyD88 inh
COc1ccc(/C=C\C(=O)O[C@@H]2C(O)C(O[C@@H]3OC(C)[C@H](O[C@@H]4OCC(O[C@H]5O[C@H](CO)[C@@H](O)C(O)C5O)C(O)C4O)C(O)C3O)[C@H](OC(=O)[C@]34CCC(C)(C)C[C@@H]3C3=CCC5[C@@]6(C)CC(O)C(O[C@@H]7OC(CO)C(O)[C@H](O)[C@H]7O)[C@@](C)(C(=O)O)C6CC[C@@]5(C)[C@]3(CO)CC4)O[C@H]2C)cc1 (some centres not stated) | - | - | - | . | 23.9
COc1cccc2cc(-c3nc4ccccc4o3)c(=O)oc12 | - | - | - | - | -
COc1ccc(CNC[C@@H](CCCCN(C)Cc2ccc(OC)cc2)N2C[C@H](c3ccccc3)N(CCc3ccc(Cl)c(Cl)c3)C(=O)C2=O)cc1 | 28.8 | - | - | - | -
COc1cccc(NC(=O)c2nc(SC)ncc2Cl)c1 | - | - | - | . | -
COc1ccc(/C=C(\C#N)C(=O)Nc2cc(C)c(Cl)cc2OC)cc1O | - | - | 20.2 | . | -
CCOc1cc(/C=C2/SC(=S)N(Cc3ccccc3)C2=O)ccc1O | - | 83 | - | . | -
Cc1nn(-c2ccccc2)c(C)c1C(=O)OCc1ccc(C#N)cc1 | - | - | - | . | -
COc1ccc(NC(=O)CCNS(=O)(=O)c2cccc3nonc23)c(OC)c1 | - | - | - | . | -
Cc1c(Br)c(O)c(Br)c2sc(=O)oc12 | - | - | - | . | -
CC(C)CN(C(=O)COC(=O)c1ccc(Br)cc1)c1c(N)n(Cc2ccccc2)c(=O)[nH]c1=O | - | - | 22.0 | . | -
CC(=O)N1CCOc2ccc(S(=O)(=O)N(C)c3cccc(C)c3)cc21 | - | - | - | . | -
COc1cccc(-n2nc(C#N)c(Cl)cc2=O)c1 | 70 | . | - | - | -
CCOC(=O)CC1C(=O)NCCN1c1nc2ccc(C)cn2c(=O)c1/C=C1\SC(=S)N(C(C)CC)C1=O (configuration not stated) | . | 43 | . | . | .
CCN(CC)CCNC(=O)CS(=O)Cc1nc(-c2ccc(Cl)cc2)oc1C (configuration not stated) | - | - | - | - | -
O=S(=O)(O)c1cccc2c(N=Nc3ccc(O)c4ncccc34)cccc12 | - | - | 36 | . | -
Cc1cc(NC(=O)c2cncc(Br)c2)ccc1NC(=O)c1cc2ccccc2o1 | - | - | 18.0 | . | -
COc1cccc(C2=CC(c3ccc(N(C)C)cc3)n3ncnc3N2)c1 (configuration not stated) | . | 18.2 | . | - | .
CNC[C@H](Cc1ccccc1)NC[C@@H](Cc1cccc2ccccc12)NCCc1ccc(C)cc1 | - | - | 18.1 | . | -
Cc1cc(C)nc(N/N=C/c2ccccc2OCc2ccc([N+](=O)[O-])cc2)n1 | - | - | - | - | -
CC(=O)NN1C(=O)c2ccc3c4c(ccc(c24)C1=O)C(=O)N(NC(C)=O)C3=O | - | - | - | . | -
COC1=CC(=O)C=C(OC)C1=O | 22 | . | - | . | -
CC1(C(=O)NS(=O)(=O)c2ccccc2Cl)CCN1C(=O)CCc1ccccc1 (configuration not stated) | - | . | . | . | .
CCCCCCCCCCCCCCCC[N+](C)(C)CCN(Cc1ccc(OC)cc1)c1ncccn1 | - | - | 17.5 | . | -
O=C(Nc1ccccc1Cl)N1CCN(c2ccc3nnc(-c4ccc(F)cc4)n3n2)CC1 | - | - | - | - | -
COc1ccc(OC)c(-c2c3cc(O)c(=O)cc-3oc3cc(O)c(O)cc23)c1 | - | 39 | - | - | -
SMILES | NOD2 RIPK2 PPI | IDE inh | IDE act | TLR4 MyD88 comp | TLR9-MyD88 inh
CCSC1=N/C(=C\C=C2/Oc3ccccc3N2CC)C(=O)S1 | - | 19.8 | - | . | -
Cc1cc(Oc2ccc(=O)n(C)n2)nc(SCc2ccccc2)n1 | - | - | - | - | -
CCN(CC)C1=CC2=CC(=C(C#N)C#N)CCC2CC1 (configuration not stated) | - | - | 44 | - | -
COc1ccc(CCNC(=O)CC(=O)N/N=C/c2ccc(Br)cc2)cc1OC | - | - | - | . | -
Cc1cc(C)c(C(=O)C(C)OC(=O)Cn2cnc3c2c(=O)n(C)c(=O)n3C)cc1C (configuration not stated) | - | - | - | . | -
Cc1c(C(=O)Nc2ccccc2)sc2nc(-c3ccccc3)cn12 | - | 23 | - | - | -
Cc1cccc(NC(=S)NCc2ccc(F)cc2)c1C | - | - | - | . | -
O=C1/C(=C\c2ccc(O)cc2)SC(=S)N1c1cccnc1 | - | 88 | - | - | -
O=C(CS)Nc1ccc2ccccc2c1 | - | 17 | - | . | -
CCN(CC)CCNC(=O)CS(=O)Cc1nc(-c2ccccc2Cl)oc1C (configuration not stated) | - | - | 17.7 | - | -
CC1OC(CC(=O)O)CC2=C1C(=O)c1c(O)cccc1C2=O (configuration not stated) | 78 | . | - | . | -
COc1cc(Cl)c(C)cc1NC(=O)CSc1ccc(NC(C)=O)cc1 | - | 18 | - | - | -
S=C(c1ccccc1)N1CCN(c2ccccc2)CC1 | - | . | - | . | -

High-throughput results as filed in PubChem BioAssay.
